BAZ2B inh = qHTS Assay for Inhibitors of BAZ2B | Potency, µM (titrated, usually from 114 µM), without a hit: at the highest dose activity change, negative = inhibition, most hits filed as inhibitors | AlphaScreen BAZ2B-H3K14Ac peptide displacement | Bromodomain adjacent to zinc finger domain protein 2B (Homo sapiens), Q9UIF8 | 360,000 tested, 4.4% active; note: potency is the fitted concentration of half-maximal effect; % is set by controls: 0 for no effect and ±100 for the full control effect; nearly all actives have a fitted effect of over 60% in size
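Multi-concentration screen (max 110 uM) measuring displacement of acetylated histone H3 peptide from BAZ2B by AlphaScreen, using 50 nM protein, 50 nM peptide and 10 ug/mL streptavidin donor plus Ni-chelate acceptor beads.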
G9a inh = qHTS Assay for Inhibitors of Histone Lysine Methyltransferase G9a | 350,000 tested, 8.8% active | AID 504332, 2011 | Potency, µM (highest dose often 102 µM), for the others: at the top dose activity, negative = inhibition, hits mostly inhibitors | G9a H3K9 monomethylation, AlphaScreen, 2 h; note: potency is the fitted concentration of half-maximal effect; % is set by controls: 0 for no effect and ±100 for the full control effect; nearly all actives have a fitted effect of over 75% in size
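AlphaScreen detection with an anti-monomethyl H3K9 antibody quantified product after a 2 h room-temperature reaction containing 500 nM biotinylated H3K9 peptide, 20 µM SAM and 20 nM enzyme, which had been preincubated 15 min with compound.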
JMJD2A Tudor = qHTS Assay for Inhibitors of JMJD2A-Tudor Domain; Potency, µM (series often up to 114 µM), for inactives: top-dose activity change, negative = inhibition, most hits filed as inhibitors; 390,000 tested, 4.4% active; Lysine-specific demethylase 4A (Homo sapiens), O75164; AlphaScreen JMJD2A-Tudor / H3K4me3 peptide binding; note: potency is the fitted concentration of half-maximal effect; % is set by controls: 0 for no effect and ±100 for the full control effect; nearly all actives have a fitted effect of over 50% in size
Six1-Eya2 blk = qHTS Assay for Inhibitors of the Six1/Eya2 Interaction. AlphaScreen GST-Six1/His-Eya2 binding, biochemical; active compounds read low. activity change, % (no concentration beside the values). 360,000 tested, 0.56% active. Homeobox protein SIX1 (Homo sapiens) + Protein phosphatase EYA2 (Homo sapiens), …; in the data active = activity change below about -65%; inconclusive = mostly about -30% to -63%; note: % is set by controls: 0 for no effect and ±100 for the full control effect
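Compounds are tested against tagged Six1 and Eya2 proteins bridged by glutathione donor and nickel acceptor beads; after a one-hour incubation at 37 °C without light, AlphaScreen emission is recorded.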
HP1b chromo inh = HTS for Inhibitors of HP1-beta Chromodomain Interactions with Methylated Histone Tails; Chromobox protein homolog 1 (Homo sapiens), P83916; AlphaScreen HP1-beta / biotin-H3K9me3 peptide binding; Potency, µM (doses to about 114 µM), for inactives: top-dose activity change, negative = inhibition, hits mostly inhibitors; 390,000 tested, 0.56% active; AID 540317, 2011; note: potency is the fitted concentration of half-maximal effect; nearly all actives have a fitted effect of over 70% in size
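HP1-beta protein (50 nM final) preincubated 30 min at room temperature with biotinylated H3(1-18)K9me3 peptide (50 nM) in PBS pH 7.4, 0.01% Tween-20, then compound added for 30 min. AlphaScreen streptavidin donor/nickel chelate acceptor beads (10 ug/mL final), 30 min dark, luminescence read.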
CtBP-E1A blk = qHTS Assay for Inhibitors of the CtBP/E1A Interaction. CtBP / adenovirus E1A interaction (AlphaScreen). AlphaScreen GST-E1A/His-CtBP binding, 1536-well; active compounds read low. activity change, % (test concentration not listed). 340,000 tested, 0.49% active; in the data active = activity change below about -65%; inconclusive = mostly about -30% to -63%; note: % is set by controls: 0 for no effect and ±100 for the full control effect
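AlphaScreen with 125 nM GST-E1A and 125 nM His-CtBP (5X stocks) in Tris pH 8.0, 300 mM NaCl, BSA, Tween 20, TCEP. Compounds preincubated 2 h at 37 deg C, then glutathione donor/nickel acceptor beads added for 1 h at 37 deg C in dark.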
* hit, by the source's call; ! = not active in a repeat; [ ] = dose if it differs, or a comment. Compounds with a hit are over-represented: about 10% of the library has one in this group of screens. Unless noted, calls come from the whole dose curve; as a rule, active = well fitted inhibition curve with a large enough effect; inconclusive = small, poorly fitted or top-dose-only effect; inactive = no such curve, though single readings can be large or run the other way.

For O=C(c1ccco1)N(CCC(c1ccccc1)c1ccco1)Cc1ccco1 (stereo not drawn) the results were BAZ2B inh 28.2µM*, G9a inh inconclusive, JMJD2A Tudor 22.4µM*, Six1-Eya2 blk inconclusive, HP1b chromo inh inconclusive and CtBP-E1A blk 0.0.
`CCCCNC(=O)C1(C)CCN1Cc1ccc(C#N)cc1` (stereo not drawn) gave Six1-Eya2 blk 16.5 and CtBP-E1A blk 0.0.
Screening COc1ccc(OC)c(C(=O)NC(CC(N)=O)c2ccc(N3CCN(c4ccccn4)CC3)c([N+](=O)[O-])c2)c1 (stereo not drawn) returned BAZ2B inh inconclusive, G9a inh 79.4µM*, JMJD2A Tudor -32.9%, Six1-Eya2 blk 2.1, HP1b chromo inh 16.5% and CtBP-E1A blk -3.6.
`S=C(c1ccc(Br)cc1)N1CCN(Cc2ccccc2)CC1` gave BAZ2B inh inconclusive, JMJD2A Tudor inconclusive, Six1-Eya2 blk -22.8, HP1b chromo inh -34.6% and CtBP-E1A blk -22.3.
O=C(O)/C=C/C(=O)Nc1ccc(S(=O)(=O)N2CCCC2)cc1 was read as BAZ2B inh 9.5%, G9a inh -45.2%, JMJD2A Tudor -18.1%, Six1-Eya2 blk 2.4 and HP1b chromo inh 37.3%.
`CSc1oc(-c2ccco2)nc1S(=O)(=O)c1ccc(C)cc1` gave BAZ2B inh -4.2%, G9a inh 28.2µM*, JMJD2A Tudor -12.1%, Six1-Eya2 blk -7.1, HP1b chromo inh 12.9% and CtBP-E1A blk -5.2.
Cc1ccc(S(=O)(=O)N2CCCCC2)cc1NC(=O)c1cc2ccccc2o1 was read as BAZ2B inh 7.4%, G9a inh -5.5%[12.7 µM], JMJD2A Tudor -14.2%, Six1-Eya2 blk -11.7, HP1b chromo inh 30.3% and CtBP-E1A blk -8.3.
O=S(=O)(NCC(c1cccnc1)N1CCN(c2ccccc2)CC1)c1cccs1 (stereo not drawn) was read as BAZ2B inh inconclusive, G9a inh inconclusive, JMJD2A Tudor -26.1%, Six1-Eya2 blk -11.0, HP1b chromo inh 0.4% and CtBP-E1A blk -2.2.
Cc1ccc(OCC(=O)N/N=C/c2cccc3cccnc23)cc1 was read as BAZ2B inh 31.6µM*, JMJD2A Tudor 56.2µM*, Six1-Eya2 blk -77.3*, HP1b chromo inh 16.3% and CtBP-E1A blk -89.9*.
Screening CC(C)(C)NC(=O)C(c1c[nH]c2ccccc12)N(C(=O)Cn1nnc(-c2ccc(F)cc2)n1)c1cccc(O)c1 (stereo not drawn) returned BAZ2B inh inconclusive, G9a inh -21.0%[59 µM], JMJD2A Tudor 28.2µM*, Six1-Eya2 blk -14.3, HP1b chromo inh inconclusive and CtBP-E1A blk 0.3.
Screening COc1cccc(NC(=O)CSc2nnc(-c3ccco3)c(-c3ccco3)n2)c1 returned BAZ2B inh 50.1µM*, G9a inh 2.82µM*, JMJD2A Tudor 44.7µM*, Six1-Eya2 blk inconclusive, HP1b chromo inh inconclusive and CtBP-E1A blk inconclusive.
For CC1CN(C2=NC(=O)/C(=C3/C(=O)N(Cc4ccc(F)cc4)c4ccccc43)S2)CC(C)O1 (stereo not drawn) the results were BAZ2B inh inconclusive, JMJD2A Tudor -32.9%, Six1-Eya2 blk -5.8 and HP1b chromo inh inconclusive.
`Cc1ccc(-n2c(-c3ccco3)n[nH]c2=S)cc1` gave BAZ2B inh -12.5%, JMJD2A Tudor 22.4µM*, Six1-Eya2 blk -0.7, HP1b chromo inh -17.1% and CtBP-E1A blk 0.2.
For CCn1c(SCC(=O)Nc2ccc(N(C)C)cc2)nnc1-c1cccc(C)c1 the results were BAZ2B inh inconclusive, G9a inh 7.08µM*, JMJD2A Tudor inconclusive, Six1-Eya2 blk -14.6, HP1b chromo inh -22.2% and CtBP-E1A blk 0.4.
`S=C1NC2(CCCC2)Nc2ccccc21` gave BAZ2B inh inconclusive, G9a inh 11.2µM*, JMJD2A Tudor -13.0%, Six1-Eya2 blk -10.6, HP1b chromo inh 48.9% and CtBP-E1A blk -1.2.
